# Source: PubChem (several laboratories)
# Most compounds without a hit are left out; they make up all but 4.7% or so of the library.
# ATG4B inh: ATG4B protease inhibitors, primary screen, biochemical, fluorescence, uHTS; ATG4B cleavage of LC3-PLA2, NBD-HPC fluorescence, 1 h; hit rate 0.51% among 340,000; inhibition, % at 8.33 µM; AID 504462, 2011; in the data active means inhibition above about 40%
# Target sequence (Q9Y4P1 whole entry, looked up): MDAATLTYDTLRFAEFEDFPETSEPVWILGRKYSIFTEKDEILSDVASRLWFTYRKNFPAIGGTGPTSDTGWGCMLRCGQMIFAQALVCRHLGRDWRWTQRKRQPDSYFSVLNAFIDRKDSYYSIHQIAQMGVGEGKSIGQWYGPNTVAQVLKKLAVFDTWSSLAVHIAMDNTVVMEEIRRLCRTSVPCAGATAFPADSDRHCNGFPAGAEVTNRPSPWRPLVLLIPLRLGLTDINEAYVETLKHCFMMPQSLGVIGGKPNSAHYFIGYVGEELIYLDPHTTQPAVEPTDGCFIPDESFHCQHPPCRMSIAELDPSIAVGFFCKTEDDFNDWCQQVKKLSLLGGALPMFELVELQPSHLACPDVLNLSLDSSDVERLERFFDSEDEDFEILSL
# tim23-1 inh: growth inhibitors of tim23-1 mutant yeast, primary screen, luminescence, uHTS; S. cerevisiae tim23-1 growth, BacTiter-Glo luminescence, 24 h; inhibition, % at 20 µM; hit rate 1.3% among 330,000; AID 463212, 2010;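 active means growth inhibition of the mutant yeast at or above 50%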;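 further: temperature-sensitive mutant grown at 25 °C; plate controls were DMSO-treated mutant yeast for no effect and medium wells lacking yeast for full effect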
# tim10-1 inh: growth inhibitors of tim10-1 mutant yeast, primary screen, luminescence, uHTS; S. cerevisiae tim10-1 ts strain growth, BacTiter-Glo, 24 h; AID 463190, 2010; inhibition, % at 20 µM; hit rate 2.2% among 330,000;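 active means inhibition of at least 40%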;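 further: mutant grown at 25 °C; 0% = DMSO wells with yeast and 100% = wells holding no yeast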
# TIM10 inh: growth inhibitors of isogenic TIM10 control yeast, primary screen, counter-screen for tim10-1 yeast inhibitor project, luminescence, uHTS. inhibition, % at 10 µM. hit rate 1.4% among 330,000. S. cerevisiae TIM10 strain growth, BacTiter-Glo luminescence, 24 h;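 active means inhibition of 40% or more at the single tested concentration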;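 further: wild-type TIM10 isogenic control strain grown at permissive 25 °C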
# SKKanGAS inh: S. pyogenes SKKanGAS growth inhibitors in kanamycin, primary screen, streptokinase expression inhibitor project, SKKanGAS strain, BacTiter-Glo luminescence. 6 h. inhibition, % at 7.5 µM. hit rate 1.3% among 300,000;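 active means mean replicate score, as percent of positive control median, at least 50; inconclusive means mean below 50 but one replicate at or above 50; inactive means mean and every replicate below 50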;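 further: strain carries kanamycin resistance gene driven by streptokinase promoter and grows in 40 µg/ml kanamycin; loss of luminescence reflects streptokinase promoter inhibition or plain growth inhibition; 0% = median of DMSO wells and 100% = positive control at its reference dose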
# PfHsp90 set2: growth inhibition of PfHsp90-expressing yeast, primary screen, antimalarial PfHsp90 inhibitor project, S. cerevisiae, BacTiter-Glo luminescence, single point, set 2; hit rate 0.32% among 310,000; inhibition, % at 9.4 µM; BacTiter-Glo ATP, 48 h; yeast lacking PDR1 and PDR3 efflux regulators;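 active means every replicate shows inhibition above about 80%, whatever the replicate mean, limit read from the data; inconclusive means mean inhibition reaches the set limit but some replicate falls short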;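 further: 0% = DMSO neutral controls and 100% = 20 µM radicicol positive controls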
# Active calls of the source: *; u = inconclusive; x = not tested or not shown.
SMILES,ATG4B inh,tim23-1 inh,tim10-1 inh,TIM10 inh,SKKanGAS inh,PfHsp90 set2
NCCS(=O)(=O)NC1CCCCC1,-3,5,-15,-6,66*,-17
Cc1ccc(C(=O)Nc2nc(-c3ccccn3)cs2)o1,2,-14,21,2,77*,-25
COc1ccc(C(=O)N2CCN(c3ccccc3OC)CC2)cc1,0,22,22,16,-2,10
COc1ccccc1CN(C)C(=O)COC(=O)c1c(C)noc1C,2,7,13,0,x,-15
COc1ccc(C(=O)NC(=S)NNC(=O)c2ccc(C)cc2)cc1,-6,29,13,36,83*,-6
Cc1ccccc1Oc1cc(-n2ncc(Cl)c(Cl)c2=O)ncn1,-3,x,x,x,x,97*
O=C(CCCn1c(=S)[nH]c2ccsc2c1=O)NCCc1ccccc1,-3,18,27,8,-11,-10
O=C(Nc1ccc(Cl)cc1)c1ccc(S(=O)(=O)N2CCOCC2)cc1,-6,10,3,1,3,-65
CCC(C)Sc1cccc(-c2nc3ccc(C)cn3c2NCc2ccccc2)c1 (stereo not given),33,6,33,5,67*,23
O=C1CCCC2=C1C(c1ccc(Cl)cc1)C1C(=O)c3ccccc3C1=N2 (stereo not given),16,12,23,12,24,-21
CCOC(=O)c1c(NC(=O)c2cccs2)sc2c1CCN(C(=O)OCC)C2,-8,20,18,15,54*,2
COc1cc2c(C#N)c(N3CCN(C)CC3)nc(N)c2c(N)n1,x,-4,25,-16,6,20
Cc1ccc(S(=O)(=O)NCC(=O)OC(C(=O)c2ccccc2)c2ccccc2)cc1 (stereo not given),2,21,17,12,6,7
C[C@@H](O)[C@H]1C(=O)N2C(C(=O)O)=C(S[C@@H]3CN[C@H](C(=O)N(C)C)C3)[C@H](C)[C@H]12,x,x,x,x,110*,x
COc1ccccc1NS(=O)(=O)c1cc2c(cc1C)NC(=O)CO2,-21,-2,5,7,0,-53
COCCN(Cc1nnc(-c2cccs2)o1)C(=O)c1cccc(S(=O)(=O)N2CCOCC2)c1,-7,12,1,7,x,x
O=C(NCc1ccc2c(c1)OCO2)c1ccc(Br)cc1,3,37,-21,-71,-2,89*
Cc1ccc(C(=O)/C=C\C(=O)c2ccc(C)cc2)cc1,-6,x,x,x,56*,-12
CCOP(=O)(OCC)C(NC(=O)c1ccc(OC)cc1)c1ccccc1 (stereo not given),8,4,7,1,-2,23
CC(=O)NCc1ccc(-c2nc3ccccc3s2)cc1,-10,22,12,17,6,34
COc1cccc(C(=O)Nc2ccc(NC(=O)Cc3ccccc3)cc2)c1,-6,15,4,-15,15,-20
CCCOc1ccc(C(=O)NNC(=S)NC(=O)c2ccccc2)cc1,3,-3,-7,-4,107*,25
O=C(Nc1cc([N+](=O)[O-])ccc1O)c1cccc(NC(=O)c2ccco2)c1,2,7,1,-1,53*,-15
COc1ccc(NC(=O)CN(C)C(=O)c2cn(-c3ccccc3)nc2-c2ccc(OC)cc2)cc1,-11,27,33,18,x,4
Cc1c(NC(=O)CSc2ccc(Cl)cc2)cccc1-c1nc2ncccc2o1,-11,34,31,29,-14,-39
SMILES,ATG4B inh,tim23-1 inh,tim10-1 inh,TIM10 inh,SKKanGAS inh,PfHsp90 set2
CCCNC(=O)c1ccc(N2CCC3(CC2)CC(c2ccccc2)=NO3)c(NC(=O)c2ccco2)c1,2,26,29,17,50*,0
COC(=O)c1ccc(NC(=O)c2ccc(NC(=O)c3ccco3)cc2)cc1,-6,-8,3,-7,-4,-12
S=c1[nH]nc(-c2cc(-c3ccccc3)n[nH]2)n1/N=C/c1cccc(Cl)c1,-5,24,39,24,60*,11
COc1ccc(OC)c(C2C(C(=O)c3ccccc3)=C(C)Nc3nc4ccccc4n32)c1 (stereo not given),0,16,-3,-6,76*,-6
CCCCn1c(SCC(=O)c2ccccc2)nc2c1c(=O)[nH]c(=O)n2C,-3,6,-1,-1,80*,-13
Cc1cccc(N(CC(=O)NCCSCc2ccccc2)S(C)(=O)=O)c1,-3,16,10,-5,4,10
Cc1[nH]cnc1C(=O)N/N=C/c1ccc([N+](=O)[O-])s1,-3,20,5,8,103*,11
Cc1cc2nc(N3C(=O)CNC3=S)sc2cc1C,3,27,12,26,85*,11
CCOC(=O)N1CCN(S(=O)(=O)c2ccc(C(=O)N(CCN(C)C)c3nc4ccc(CC)cc4s3)cc2)CC1,-4,8,31,7,4,16
CCOC(=O)/C(C#N)=C/c1cn(CCOc2ccccc2)c2ccccc12,-13,6,13,-9,5,4
Oc1cccc(/C=C/c2ccc3cccc(O)c3n2)c1,-9,47,24,35,57*,-35
COc1ccccc1CNC(=O)c1ccc(-c2ccccc2C(F)(F)F)o1,24,-5,24,0,-1,1
Cc1onc(-c2ccccc2)c1C(=O)NCc1ccc2c(c1)OCO2,-7,-11,8,6,-9,x
O=C1CC(N2CCN(c3ccc(Cl)cc3)CC2)C(=O)N1c1ccc(F)cc1 (stereo not given),-6,25,21,-2,3,24
O=C(NC1=C(Nc2ccc(F)cc2)C(=O)c2ccccc2C1=O)c1ccc(Cl)cc1,-2,15,15,26,51*,19
COc1cc(/C=C/c2ccc3cccc(O)c3n2)cc(Br)c1OC,-2,24,33,26,100*,-5
CCN(CC(=O)Nc1c(F)cccc1F)C(=O)c1ccc2ccccc2n1,-2,26,10,7,-2,-4
O=C(Nc1cccc(Cl)c1N1CCCC1)c1cc2ccccc2o1,31,5,10,1,73*,11
CCOC(=O)CSc1nnc(-c2ccc(S(=O)(=O)N3CCC(C)CC3)cc2)o1,-4,20,30,-3,4,8
CCn1c(O)c(/C=N/N=C/c2ccccc2)c2ccc(C3=NNC(=O)CC3)cc21,-34,22,30,24,52*,x
CCn1nnc(NC(=O)COc2ccc(C3CCCCC3)cc2)n1,3,38,19,14,-3,x
CC(/C=C\c1ccccc1)=C/C(=O)O,-8,16,8,15,0,-7
O=C1N/C(=N\c2ccccn2)SC1Cc1ccc(Cl)cc1 (stereo not given),6,-10,8,-4,50*,3
c1ccc(CCNc2nc(-c3ccccn3)cs2)cc1,0,-26,25,20,121*,-3
